Results as given in the supplement of paper PMC3334620.
The full ranking holds about 33,000 sequences; the median of “E-score (-0.5 to 0.5)” is about -0.043, and the highest 2% start at about 0.37. The sample as a whole holds a higher share of the highest values than the screen did.

molecular target: T1, Upc2 (UniProt Q12151); assay: PBM E-score (8-mer binding enrichment) (E-score (-0.5 to 0.5)); higher = stronger / more preferred TF binding; details: protein concentration: 200 nM; construct: GST-full length
T1 sequence: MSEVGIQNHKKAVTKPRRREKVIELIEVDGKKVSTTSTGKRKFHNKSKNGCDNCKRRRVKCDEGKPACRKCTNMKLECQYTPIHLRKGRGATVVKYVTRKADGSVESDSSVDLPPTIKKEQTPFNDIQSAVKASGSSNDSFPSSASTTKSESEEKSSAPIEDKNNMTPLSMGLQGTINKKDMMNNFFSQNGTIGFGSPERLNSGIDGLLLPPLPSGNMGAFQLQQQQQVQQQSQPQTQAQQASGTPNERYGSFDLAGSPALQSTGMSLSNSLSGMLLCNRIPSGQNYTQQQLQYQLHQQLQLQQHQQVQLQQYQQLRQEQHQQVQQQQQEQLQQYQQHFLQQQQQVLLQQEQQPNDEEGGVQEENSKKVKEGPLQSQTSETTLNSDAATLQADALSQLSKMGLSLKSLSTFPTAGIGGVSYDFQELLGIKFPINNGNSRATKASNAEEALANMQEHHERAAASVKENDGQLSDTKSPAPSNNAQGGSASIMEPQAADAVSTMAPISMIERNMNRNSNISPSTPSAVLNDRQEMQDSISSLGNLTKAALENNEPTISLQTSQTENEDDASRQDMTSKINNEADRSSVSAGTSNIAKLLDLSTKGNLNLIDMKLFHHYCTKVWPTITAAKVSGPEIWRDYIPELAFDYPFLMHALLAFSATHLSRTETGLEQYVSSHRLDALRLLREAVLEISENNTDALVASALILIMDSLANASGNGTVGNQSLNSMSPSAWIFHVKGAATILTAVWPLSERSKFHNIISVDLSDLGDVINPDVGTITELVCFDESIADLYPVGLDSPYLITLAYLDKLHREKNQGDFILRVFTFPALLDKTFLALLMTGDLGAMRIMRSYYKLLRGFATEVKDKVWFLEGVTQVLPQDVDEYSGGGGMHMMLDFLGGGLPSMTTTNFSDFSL
Procedure: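 Universal 'all 10-mer' protein binding microarrays (Agilent AMADID 015681) probed with GST-tagged S. cerevisiae TFs (full-length or DBD) made by in vitro transcription/translation (PURExpress), about 100-200 nM. Bound TF was detected with fluorescent anti-GST. Each ungapped 8-mer (which stands for itself and its reverse complement) is scored by the PBM enrichment score (E-score), a modified Wilcoxon-Mann-Whitney statistic from -0.5 to +0.5, computed with the Universal PBM Analysis Suite. Scale: above 0.35 generally sequence-specific binding.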

Sequence	PBM E-score
ACGTAACA	-0.0115
ACGTCCCA	-0.208
ATCTTACA	0.0167
CATGTACG	0.409
ATGTAAAC	0.27
TACGTATA	0.423
CTACAACC	0.0888
CAGTACGA	0.411
GGGAGGAA	-0.119
ACCATTAC	0.17
AGGACTTG	-0.287
CCTCAGTA	-0.0614
GCCGTAAA	0.385
CGTTTGTC	0.34
GGTACCCA	-0.0644
AGAATCAG	-0.0805
GAAAACGA	0.263
CACGACGA	0.126
CTTCGATC	0.0841
CTGAAGAA	-0.299
GTTGTGAA	0.00742
AACGAAAG	0.383

Sequence	PBM E-score
ATACGGCA	0.422
GTGTGGCA	-0.371
AGTTGGCA	0.0278
ATTCTAAA	0.155
ACACGACG	0.267
CATACGCG	0.313
AAGCCCAC	-0.0729
ACACGATG	0.166
CTGTACAC	0.152
CTAGAGCA	-0.192
AGGGTAGG	-0.331
CGTCTATA	0.0202
ACCTTGGG	-0.219
AACTACCT	-0.152
CTACGAGA	0.359
CATTCACA	-0.114
CGTACGAG	0.465
AAAGGGGC	-0.127
AGACCCTG	-0.259
AGACGGTG	-0.109
AAGACTGG	-0.109
AGTCGTAT	0.467

Sequence	PBM E-score
ACACGGTC	-0.099
CGGCCGTC	-0.0655
GAACGATC	0.429
GAACGAAA	0.416
CCGAGTCC	-0.0483
CGGGGCAG	0.131
AGTGTACG	0.417
TCGCACGA	0.0732
AAAAGACA	0.0436
CCGAGGCG	0.129
GCCGTACA	0.4
TGAATGCA	-0.0537
AAACGGAG	0.34
ACGAGCCA	0.408
ATCGAATA	0.211
CTTCTTAA	0.0092
AGCGAGAG	0.229
GCGAGTAC	0.204
GACAGTGA	-0.0168
CCACGATC	0.125
AAACGGAC	0.337
ATACGGAG	0.411

Sequence	PBM E-score
CCGAGGCA	-0.0905
AAGGTCAG	-0.239
CCGCTGGC	-0.258
ACTAGAGC	-0.0879
CGCATACG	0.439
CGCGACCA	0.116
ACGAGACC	0.347
CGTTTAGA	0.466
GCAAACAC	-0.00637
CCCGTATC	0.339
AGCGATCA	0.11
CCTAAACA	-0.063
ACGAGGCG	0.4
CCTCGTCG	0.195
GGTACGAA	0.459
ATCGATAG	-0.0178
GAATCGCA	-0.0934
GGAGTGAC	-0.0854
CACCACCC	-0.124
ATCCCGTA	0.373
